{
  "source": "the supplement of paper PMC4894684",
  "note": "Structures can show the parent of a compound that is named as a salt. ± gives the standard deviation of the averaged measurements.",
  "data": [
    {"test_system": "Toxoplasma gondii RH (in HFF)", "assay": "parasite growth relative to the screen mean (all compounds = 100%); higher = less inhibition of parasite growth", "settings": "5 µM; 72 h; oxygen 21 %", "outline": "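Each value is parasite growth expressed against the screen mean, averaged over two screens, where the mean of all compounds = 100%. The screen used 5 µM final compound on confluent human foreskin fibroblasts infected with RH β-Gal–GFP Toxoplasma (MOI 1:5) within 2 h and grown 72 h at 21% O2. Parasite number was measured by a CPRG β-Gal assay against in-plate standard curves.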", "units": {"parasite growth": "%"}, "values": [
      {"smiles": "NCCc1c[nH]c2ccc(C(N)=O)cc12", "note": "[5-Carboxamidotryptamine maleate]", "parasite growth": "158 ± 72"},
      {"smiles": "CCC[C@@H]1CC2=CC(=O)CC[C@]2(C)[C@H]2CC[C@@]3(C)[C@@H](CC[C@@]3(O)CCC(=O)O)[C@H]12", "parasite growth": "75.2 ± 19"},
      {"smiles": "Oc1ccc2c3c1O[C@H]1c4oc5ccccc5c4C[C@@]4(O)[C@@H](C2)N(CC2CC2)CC[C@]314", "note": "[Naltriben mesylate]", "parasite growth": "127 ± 55"},
      {"smiles": "NC(N)=Nc1ccc2[nH]c3c(c2c1)C[C@@]1(O)[C@H]2Cc4ccc(O)c5c4[C@@]1(CCN2CC1CC1)[C@H]3O5", "note": "[GNTI dihydrochloride]", "parasite growth": "124 ± 2.5"},
      {"smiles": "CCCN(CCC)C1Cc2cc(OC)c(OC)cc2C1", "parasite growth": "123 ± 7.5"},
      {"smiles": "CC12NC(Cc3ccccc31)c1ccccc12", "note": "(single isomer, unassigned; (+)) [(+)-MK 801 maleate]", "parasite growth": "123 ± 15"},
      {"smiles": "CN1CCC(c2c[nH]c3ccc(O)cc23)CC1", "parasite growth": "177 ± 16"},
      {"smiles": "CCN1C[C@]2(COC(=O)c3ccccc3N3C(=O)C[C@H](C)C3=O)CC[C@H](OC)[C@@]34[C@@H]5C[C@H]6[C@H](OC)[C@@H]5[C@](O)(C[C@@H]6OC)[C@](O)([C@@H](OC)[C@H]23)[C@@H]14", "note": "[Methyllycaconitine citrate]", "parasite growth": "83.1 ± 5.7"},
      {"smiles": "Cc1ncsc1CCCl", "note": "[Chlormethiazole hydrochloride]", "parasite growth": "60 ± 21"},
      {"smiles": "O=C1CCCN1CC#CCN1CCCC1", "note": "[Oxotremorine sesquifumarate]", "parasite growth": "92 ± 32"},
      {"smiles": "C[C@@H](N)Cc1cnc[nH]1", "note": "[(R)-(-)- α-Methylhistamine dihydrobromide]", "parasite growth": "107 ± 25"},
      {"smiles": "O=c1cccc2n1C[C@@H]1CNC[C@H]2C1", "note": "[(-)-Cytisine]", "parasite growth": "128 ± 26"},
      {"smiles": "COc1cc(N)c(Cl)cc1C(=O)NC1CN2CCC1CC2", "note": "(centres undefined) [Zacopride hydrochloride]", "parasite growth": "142 ± 12"},
      {"smiles": "C[C@@]12C(=O)OC(=O)[C@]1(C)[C@H]1CC[C@@H]2O1", "note": "[Cantharidin]", "parasite growth": "68.8 ± 46"},
      {"smiles": "CCOC(=O)c1ncc2[nH]c3ccc(OCc4ccccc4)cc3c2c1COC", "parasite growth": "83.8 ± 31"},
      {"smiles": "CC(C)NCC(O)c1ccc(N)c(C#N)c1", "note": "(centres undefined) [Cimaterol]", "parasite growth": "130 ± 2.8"},
      {"smiles": "N[C@H](C(=O)O)c1cc(O)no1", "note": "[Ibotenic acid]", "parasite growth": "136 ± 26"},
      {"smiles": "CCCCCCC[n+]1ccc(-c2cc[n+](CCCCCCC)cc2)cc1", "note": "[DHBP dibromide]", "parasite growth": "86.1 ± 44"},
      {"smiles": "COc1ccc(C(=O)c2c(C)n(CCN3CCOCC3)c3cc(I)ccc23)cc1", "parasite growth": "149 ± 18"},
      {"smiles": "CN(C)c1ccc(/C=C2\\CCCN=C2c2cccnc2)cc1", "note": "[DMAB-anabaseine dihydrochloride]", "parasite growth": "97.4 ± 15"},
      {"smiles": "C=C(C)CN1CC[C@@]23c4c5ccc(O)c4O[C@H]2c2[nH]c4ccccc4c2C[C@]3(O)C1C5", "note": "[SDM25N hydrochloride]", "parasite growth": "77.5 ± 21"},
      {"smiles": "CCCN(C/C=C/I)C1CCc2ccc(O)cc2C1", "note": "(centres undefined) [7-Hydroxy-PIPAT maleate]", "parasite growth": "181 ± 37"},
      {"smiles": "CC(C(=O)OC1CC2CCC(C1)N2C)c1ccc(Br)cc1", "note": "(centres undefined) [PG-9 maleate]", "parasite growth": "101 ± 1.4"},
      {"smiles": "CCOC(=O)c1ncn2c1CN(C)C(=O)c1cc(N=[N+]=[N-])ccc1-2", "parasite growth": "60 ± 14"},
      {"smiles": "Cc1onc(O)c1C[C@H](N)C(=O)O", "parasite growth": "113 ± 34"},
      {"smiles": "FC(F)(F)c1cccc(C2=CCN(CCc3ccc4ccccc4c3)CC2)c1", "note": "[Xaliproden hydrochloride]", "parasite growth": "159.2 ± 1.1"},
      {"smiles": "O=C1NCN(c2ccccc2)C12CCN(CC1COc3ccccc3O1)CC2", "note": "(centres undefined) [Spiroxatrine]", "parasite growth": "140.8 ± 0.7"},
      {"smiles": "c1cc(Cc2cnc[nH]2)ccn1", "note": "[Immethridine dihydrobromide]", "parasite growth": "133 ± 31"},
      {"smiles": "CC[N+](CC)(CCCNC1=CC(=O)C(NCCC[N+](CC)(CC)Cc2ccccc2)=CC1=O)Cc1ccccc1", "note": "[Benzoquinonium dibromide]", "parasite growth": "129 ± 29"},
      {"smiles": "Cc1ccc(C[N+](C)(C)C)o1", "note": "[5-Methylfurmethiodide]", "parasite growth": "100 ± 6.6"},
      {"smiles": "N[C@@H](Cn1oc(=O)[nH]c1=O)C(=O)O", "note": "[L-Quisqualic acid]", "parasite growth": "99 ± 20"},
      {"smiles": "C[C@H](Cc1ccc(OCC(=O)O)cc1)NC[C@H](O)c1cccc(Cl)c1", "parasite growth": "90.6 ± 30"},
      {"smiles": "COc1ccc(-n2nc(C(F)(F)F)cc2-c2ccc(Cl)cc2)cc1", "parasite growth": "117 ± 22"},
      {"smiles": "Cc1ncc(CN2CC=C(c3ccccc3)CC2)c(N)n1", "parasite growth": "135 ± 13"},
      {"smiles": "Cc1nnc2ccc(-c3cccc(C(F)(F)F)c3)nn12", "parasite growth": "126 ± 14"},
      {"smiles": "O=C(O)CCC(CP(=O)(O)O)C(=O)O", "note": "(centres undefined) [PMPA (NAALADase inhibitor)]", "parasite growth": "126 ± 9.3"},
      {"smiles": "C=C(C)[C@H]1CN[C@H](C(=O)O)[C@H]1CC(=O)O", "note": "[Kainic acid]", "parasite growth": "58.7 ± 12"},
      {"smiles": "O=C(CCCN1CCC2(CC1)C(=O)N(Cc1cccc(F)c1)CN2c1ccccc1)c1ccc(F)cc1", "note": "[3'-Fluorobenzylspiperone maleate]", "parasite growth": "< 0"},
      {"smiles": "O=c1[nH]oc2c1CCNC2", "note": "[THIP hydrochloride]", "parasite growth": "119 ± 21"}
    ]}
  ]
}
